In test [1] the target is Aromatase (Homo sapiens) (UniProt P11511). Description: qHTS assay to identify aromatase inhibitors (AID 743083). Also: nearly all actives have a fitted effect of over 55% in size. Also: potency is read from the fitted curve at half-maximal effect.
Test [2] addresses Aryl hydrocarbon receptor (Homo sapiens) (UniProt P35869). In words: qHTS assay to identify small molecule that activate the aryl hydrocarbon receptor (AhR) signaling pathway (AID 743085). Also: nearly all actives have a fitted effect of over 15% in size. Also: potency is read from the fitted curve at half-maximal effect. In outline:
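Luminescence (ONE-Glo) from a dioxin-responsive-element luciferase reporter in HG2L7.5c1 HepG2 cells after 24 hr compound exposure at 37C; viability measured by CellTiter-Fluor fluorescence beforehand.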
(Quantitative high-throughput screening tests each substance at several concentrations.)

The nature of test [3]: qHTS assay for small molecules that induce genotoxicity in human embryonic kidney cells expressing luciferase-tagged ATAD5 (AID 651632). Also: nearly all actives have a fitted effect of over 15% in size. The gist of the method: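 Cells were seeded at 2,000 per well, dosed with compound, and incubated 16 hr at 37C in 5% CO2. Luciferase activity was then quantified after a 30 min room-temperature incubation with Amplite.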
Test [4] is described as follows: qHTS assay for small molecules that induce genotoxicity in human embryonic kidney cells expressing luciferase-tagged ATAD5 - cell viability (AID 651634; calls by dose curve; also: nearly all actives have a fitted effect of over 25% in size). In outline: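 Cells (HEK293T, luciferase-tagged ATAD5) are seeded at 2,000 per well, dosed with compound or DMSO vehicle, and incubated 15.5 hr at 37C and 5% CO2. CellTiter-Fluor is added for 30 min before fluorescence is measured.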

Test [5] in a line: qHTS assay for small molecule disruptors of the mitochondrial membrane potential - cell viability (AID 720634; calls by dose curve;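 also: human HepG2 liver cancer cells; series mostly up to about 83 µM; nearly all actives have a fitted effect of over 20% in size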). The gist of the method:
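Cytotoxicity was measured by ATP quantitation in HepG2 wells that had first been treated with compound for 1 hr and stained with m-MPI dye; CellTiter-Glo incubation was 30 min at room temperature.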

A short description of test [6]: qHTS assay to test for compound auto fluorescence at 590 nm (red) in HepG2 cells (AID 720674). The gist of the method: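 Fluorescence at 590 nm emission following 540 nm excitation was recorded from HepG2 wells one hour after compound transfer, with DMSO-only wells as vehicle and Rose Bengal sodium equivalency as the scale.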
Test [7] in a line: qHTS assay to test for compound auto fluorescence at 535 nm (green) in HepG2 cells (AID 720675).
Test [8] in a line: qHTS assay to test for compound auto fluorescence at 460 nm (blue) in HEK293 cell free culture (AID 720681). In outline: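 Compounds were added to cell-free DMEM with 10% FBS and fluorescence read directly. The blue channel used 405 nm excitation and 460 nm emission, with triamterene as the reference fluorophore.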
A short description of test [9]: qHTS assay to test for compound auto fluorescence at 535 nm (green) in HEK293 cell free culture (AID 720682). The gist of the method:
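Compounds were pin-transferred into cell-free DMEM with 10% FBS, and green fluorescence was read at excitation 485 nm and emission 535 nm. Intensities were expressed as fluorescein-equivalent values.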

Test [10] can be described thus: qHTS assay to test for compound auto fluorescence at 590 nm (red) in HEK293 cell free culture (AID 720683). The gist of the method: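 Cell-free wells of DMEM with 10% FBS received compound, and intrinsic fluorescence was read at excitation/emission 540/590 nm. Values expressed as equivalence to Rose Bengal sodium.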
Test [11] can be described thus: qHTS assay to test for compound auto fluorescence at 460 nm (blue) in HepG2 cell free culture (AID 720685). The gist of the method:
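Cell-free plates of MEM plus 10% FBS received 23 nL compound or DMSO vehicle; blue-channel (405/460 nm) intensity scored against triamterene as reference fluorophore.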

A short description of test [12]: qHTS assay to test for compound auto fluorescence at 535 nm (green) in HepG2 cell free culture (AID 720686).
The nature of test [13]: qHTS assay to test for compound auto fluorescence at 460 nm (blue) in HepG2 cells (AID 720687). The gist of the method: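 HepG2 cells in MEM with 10% FBS, attached overnight at 37 C, were exposed to compound or DMSO for 1 hr at 37 C, 5% CO2. Blue fluorescence was read at 405/460 nm, with triamterene as reference fluorophore.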
Test [14] is described as follows: qHTS assay to identify small molecule antagonists of the glucocorticoid receptor (GR) signaling pathway - cell viability counter screen (AID 720693). Also: nearly all actives have a fitted effect of over 55% in size. Also: potency is read from the fitted curve at half-maximal effect.
The nature of test [15]: qHTS assay to identify small molecule antagonists of the thyroid receptor (TR) signaling pathway (AID 743065). Also: nearly all actives have a fitted effect of over 55% in size. Also: potency is read from the fitted curve at half-maximal effect. In outline:
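GH3.TRE-Luc rat pituitary cells (two TREs driving luciferase) were dosed with compound, then stimulated with 1 nM T3 (final) for 23.5 h at 37 C. ONE-Glo luminescence was the read-out, with CellTiter-Fluor fluorescence as the cytotoxicity counter-screen.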

For test [16], the system named is thyroid hormone receptor (rat, GH3 cells). Description: qHTS assay to identify small molecule agonists of the thyroid receptor (TR) signaling pathway (AID 743066; calls by dose curve).
Test [17] can be described thus: qHTS assay to identify small molecule antagonists of the estrogen receptor alpha (ER-alpha) signaling pathway - cell viability counter screen (AID 743074; calls by dose curve;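 also: HEK293 cells carrying ER-alpha-UAS-bla reporter stimulated with 17beta-estradiol; nearly all actives have a fitted effect of over 45% in size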; also: potency is read from the fitted curve at half-maximal effect).
Test [18] in a line: qHTS assay to identify small molecule antagonists of the estrogen receptor alpha (ER-alpha) signaling pathway using the BG1 cell line - cell viability counter screen (AID 743081).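 Also: compound given together with 17beta-estradiol as the ER stimulus; nearly all actives have a fitted effect of over 45% in size.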 Also: potency is read from the fitted curve at half-maximal effect.
Test [19] is described as follows: qHTS assay to identify aromatase inhibitors - cell viability counter screen (AID 743084).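 Also: cells stimulated with testosterone during compound exposure; nearly all actives have a fitted effect of over 55% in size.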 Also: potency is read from the fitted curve at half-maximal effect.
Test [20] can be described thus: qHTS assay to identify small molecule phospholipidosis (PLD) inducers (AID 1259344; active = well fitted curve in the direction sought with a large enough effect; an effect the other way counts as inactive or inconclusive). In outline:
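Image-based: LipidTOX Red pit count/intensity per well and per cell; HepG2, 24 h compound at 37 C, PFA fixation, Hoechst counterstain.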

Where “and” joins values, the source holds several entries; their conditions need not be identical. Identical values can stand only once. Records with an inconclusive call do not appear. More than one record can exist for a structure, and the calls need not agree. Calls of active or inactive are those of the source. Unless noted, calls follow the shape of the dose curve; as a rule, active = well fitted curve in the direction sought with a large enough effect in the repeat runs; inconclusive = weak or mixed curves; inactive = no such curve, though single readings can be large; an effect the other way counts as inactive or inconclusive.

Aromatase (Homo sapiens), sequence (P11511 whole entry, looked up): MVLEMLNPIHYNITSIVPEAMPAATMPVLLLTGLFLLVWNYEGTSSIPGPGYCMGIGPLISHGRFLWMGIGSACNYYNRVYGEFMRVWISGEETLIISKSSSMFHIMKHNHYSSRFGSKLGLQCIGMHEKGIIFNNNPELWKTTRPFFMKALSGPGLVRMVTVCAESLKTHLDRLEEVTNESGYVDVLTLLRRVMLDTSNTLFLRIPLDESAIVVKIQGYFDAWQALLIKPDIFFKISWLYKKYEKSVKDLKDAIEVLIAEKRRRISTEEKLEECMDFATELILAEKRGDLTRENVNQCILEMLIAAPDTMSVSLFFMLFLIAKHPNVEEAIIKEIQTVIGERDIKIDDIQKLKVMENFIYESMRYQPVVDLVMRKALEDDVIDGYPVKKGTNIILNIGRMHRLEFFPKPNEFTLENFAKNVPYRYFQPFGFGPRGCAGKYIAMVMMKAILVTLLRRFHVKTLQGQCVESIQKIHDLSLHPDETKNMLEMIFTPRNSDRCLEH
Aryl hydrocarbon receptor (Homo sapiens), sequence (P35869 whole entry, looked up): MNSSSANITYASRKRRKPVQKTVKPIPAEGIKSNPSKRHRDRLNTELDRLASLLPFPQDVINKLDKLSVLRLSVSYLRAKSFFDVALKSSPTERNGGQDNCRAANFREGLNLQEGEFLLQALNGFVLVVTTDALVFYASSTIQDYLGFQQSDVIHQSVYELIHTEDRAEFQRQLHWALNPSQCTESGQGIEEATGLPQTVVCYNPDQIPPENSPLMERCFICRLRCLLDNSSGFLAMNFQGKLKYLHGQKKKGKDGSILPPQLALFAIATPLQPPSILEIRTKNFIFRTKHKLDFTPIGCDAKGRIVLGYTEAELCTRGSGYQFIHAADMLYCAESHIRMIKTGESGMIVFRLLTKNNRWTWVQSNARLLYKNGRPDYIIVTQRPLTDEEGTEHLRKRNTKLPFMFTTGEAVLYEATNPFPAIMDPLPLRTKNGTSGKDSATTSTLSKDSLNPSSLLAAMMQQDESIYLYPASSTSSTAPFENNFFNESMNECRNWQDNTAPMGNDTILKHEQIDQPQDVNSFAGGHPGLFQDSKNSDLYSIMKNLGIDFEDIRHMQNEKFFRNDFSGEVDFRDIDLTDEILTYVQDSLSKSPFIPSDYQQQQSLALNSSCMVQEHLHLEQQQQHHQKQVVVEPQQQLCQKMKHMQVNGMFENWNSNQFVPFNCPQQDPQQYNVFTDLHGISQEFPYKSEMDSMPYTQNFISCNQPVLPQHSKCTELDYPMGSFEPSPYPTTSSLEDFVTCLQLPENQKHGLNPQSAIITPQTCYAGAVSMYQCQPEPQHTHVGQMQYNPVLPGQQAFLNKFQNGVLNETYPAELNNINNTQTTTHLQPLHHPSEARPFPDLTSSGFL

Turning to `Nc1ccc(N)c2ccccc12`, the values for the Potency in [1] and in [2] were 3.06 µM (active) and 0.968 µM (active), respectively.
Consider `O=P(OC(CCl)CCl)(OC(CCl)CCl)OC(CCl)CCl`, for which the Potency result in test [2] is “inactive”.
For `NCC(O)c1cccc(O)c1` (centres undefined), the Potency entry in test [3], in test [4], in test [5], in test [7], in [8] and in test [9] was “inactive” each time. Besides, the Potency entry in test [11], in [12], in [13], in test [14], in [15] and in [16] was “inactive” each time. Also, the Potency result in [17], in test [18], in test [1], in test [19], in test [2] and in [20] was “inactive” throughout. Moreover, the result in test [6] and in test [10] was inactive.
For `CC(=O)O[C@H]1CC[C@H]2[C@@H]3CCC4=CC(=O)CCC4=C3C=C[C@]12C`, the Potency result in [3], in test [4], in [5], in test [7], in [8] and in [9] was “inactive” throughout. The Potency entry in [11], in test [12], in test [13], in [15], in test [16] and in test [18] was “inactive” throughout. Also, the Potency result in [1], in test [19], in test [2] and in test [20] was “inactive” in each case. Besides, the outcome in test [6] and in test [10] was inactive.
Consider `CCC1(C)CC(=O)NC(=O)C1`, for which the Potency entry in [3], in [4], in test [5], in test [7], in test [8] and in test [9] was “inactive” each time. The Potency entry in test [11], in [12], in [13], in [14], in test [15] and in test [16] was “inactive” each time. Besides, the Potency result in [17], in [18], in [1], in test [19], in test [2] and in test [20] was “inactive” in each case. In addition, the compound was classed as inactive in [6] and in test [10].
Turning to `CC(=O)OO`, the Potency entry in test [3], in test [4], in [5], in test [7], in test [8] and in test [9] was “inactive” in each case. The Potency entry in test [11], in [13], in test [14], in test [15], in [16] and in [17] was “inactive” in each case. Further, the Potency result in test [18], in test [1], in test [19], in [2] and in [20] was “inactive” throughout. In addition, the outcome in test [6] and in test [10] was inactive.
As for `CCC(=O)O[C@@](Cc1ccccc1)(c1ccccc1)[C@@H](C)CN(C)C`, the Potency entry in [3], in [4], in test [5], in [7], in test [8] and in [9] was “inactive” in each case. Moreover, the Potency result in test [11], in [12], in test [13], in test [14], in test [15] and in test [16] was “inactive” throughout. Moreover, the Potency entry in test [17] and in test [20] was “inactive” throughout. Also, the compound was called inactive in test [6] and in [10].
With `O=C1CN(O)C(c2ccccc2)=c2cc(Cl)ccc2=N1`, the Potency result in test [3], in test [4], in test [5], in [8], in test [9] and in test [11] was “inactive” each time. The Potency entry in [13], in test [14], in test [15], in [16], in [17] and in [18] was “inactive” in each case. The Potency entry in test [1], in test [19], in test [2] and in test [20] was “inactive” throughout. Moreover, the compound was classed as inactive in test [6] and in [10].
`C=CCN(C1=NCCN1)c1c(Cl)cccc1Cl`: the Potency result in [3], in [4], in [5], in [7], in test [8] and in test [9] was “inactive” in each case. Besides, the Potency entry in test [11], in [12], in test [13], in test [14], in test [15] and in test [16] was “inactive” each time. Besides, the Potency entry in test [17], in test [18], in [1], in [19], in test [2] and in test [20] was “inactive” each time. In addition, the result in [6] and in [10] was inactive.
Consider `COC(COC(N)=O)C1=C(N2CC2)C(=O)C(C)=C(N2CC2)C1=O` (centres undefined), for which the Potency entry in test [3], in test [4], in test [5], in test [7], in test [8] and in test [9] was “inactive” in each case. In addition, the Potency entry in [11], in test [12], in [13] and in test [20] was “inactive” throughout. Besides, the compound was called inactive in [6] and in test [10]. For the same compound, the Potency was 1.9 µM (active) in [14]; 0.168 µM (active) in test [15]; 13.4 µM (active) in [17]; 6.68 µM (active) in [18]; 21.1 µM (active) in test [1]; 29.8 µM (active) in [2].
Consider `CCNCC(O)c1cccc(O)c1` (centres undefined), for which the Potency entry in [3], in test [4], in test [5], in test [7], in test [8] and in [9] was “inactive” throughout. The Potency result in [11], in test [13], in test [14], in [15], in test [16] and in [17] was “inactive” in each case. The Potency result in [1], in test [19], in test [2] and in [20] was “inactive” each time. For the same compound, the result in test [6] and in test [10] was inactive.
On to `Clc1ccc2c(c1)C(c1ccccc1)=NCc1nncn1-2`, for which the Potency result in test [3], in test [4], in test [5], in test [7], in test [8] and in [9] was “inactive” in each case. The Potency result in test [11], in [12], in [13], in [14], in test [15] and in [16] was “inactive” in each case. Also, the Potency result in test [17], in test [18], in [1], in test [19], in test [2] and in [20] was “inactive” throughout. Also, the call in [6] and in [10] was inactive.
As for `CN[C@H]1C[C@@H](N)[C@H](O)[C@@H](O[C@@H]2O[C@H](CO)[C@H](O)[C@@H]3OC4(O[C@H]23)O[C@H](C(N)CO)[C@H](O)[C@H](O)[C@H]4O)[C@@H]1O` (some centres undefined), the Potency result in test [3], in test [4], in test [5], in [7], in [8] and in [9] was “inactive” throughout. For the same compound, the Potency entry in test [11], in [12], in test [13], in test [14], in test [16] and in [17] was “inactive” throughout. Moreover, the Potency result in test [18], in test [1], in test [19], in test [2] and in test [20] was “inactive” throughout. Besides, the result in test [6] and in test [10] was inactive. For the same compound, the Potency in test [15] was 11.9 µM (active).
In the case of `Cc1ccccc1-n1c(C)nc2ccccc2c1=O`, the Potency entry in test [3], in [4], in test [5], in [7], in test [8] and in [9] was “inactive” throughout. For the same compound, the Potency entry in test [11], in test [12], in [13], in test [14], in [15] and in test [16] was “inactive” in each case. In addition, the Potency result in [17], in test [18], in test [1] and in test [20] was “inactive” in each case. Further, the outcome in test [6] and in test [10] was inactive. Also, the Potency entry in test [19] was “inactive and 24.1 µM (active)”.
Take `C[C@]12CC[C@H]3[C@@H](CCC4=C(O)C(=O)CC[C@@H]43)[C@@H]1CC[C@@H]2OC(=O)CCC1CCCC1`: the Potency result in test [3], in test [4], in test [5], in test [7], in test [8] and in test [9] was “inactive” each time. The Potency result in [11], in test [12], in test [13], in [14], in [15] and in [16] was “inactive” each time. Besides, the Potency result in test [17], in test [18], in test [1], in test [19], in [2] and in test [20] was “inactive” throughout. Moreover, the result in [6] and in [10] was inactive.
